Data from the supplement of paper PMC13380429.

Columns and labels:
[1] = tested on: Vero E6 infected with SARS-CoV-2; experiment: morphology score (similarity to uninfected cells); higher = more like uninfected cells; conditions: 24 h
[2] = tested on: Vero E6 infected with SARS-CoV-2; experiment: SARS-CoV-2 infection rate relative to infected DMSO; higher = more infection, active = 60 or less; conditions: 24 h

Structure (SMILES)	morphology score [1]	SARS-CoV-2 infection rate [2]
CN1Cc2c(C(=O)OC(C)(C)C)ncn2-c2ccsc2C1=O (10 µM)	-0.00637	102% (inactive)
C=C1CC[C@H](O)C/C1=C/C=C1\CCC[C@]2(C)[C@@H]([C@H](C)CCCC(C)C)CC[C@@H]12 [cholecalciferol] (10 µM)	-0.0066	96.5% (inactive)
CCc1cnn2c(NCc3ccc[n+]([O-])c3)cc(N3CCCC[C@H]3CCO)nc12 [dinaciclib] (0.833333 µM)	-0.154	116% (inactive)
O=C(O)CCCCC(=O)O [adipic-acid] (10 µM)	-0.0456	105% (inactive)
CC(C)(C)c1cc(C(C)(C)C)c(NC(=O)c2c[nH]c3ccccc3c2=O)cc1O [ivacaftor] (10 µM)	0.363	93% (inactive)
C[C@]12CC[C@H](O)C[C@H]1CC[C@@H]1[C@@H]2CC[C@]2(C)[C@@](O)(c3ccoc3)CC[C@]12O [rostafuroxine] (10 µM)	-0.206	118% (inactive)
Cc1ccc(Cl)c(OC[C@H](O)CNC(C)C)c1 [1-(2-chloro-5-methylphenoxy)-3-(isopropylamino)-2-propanol] (10 µM)	0.0769	95.5% (inactive)
Cn1cc(-c2ccc(F)c(C(F)(F)F)c2)nc1C1CCN(c2ncnc3[nH]ncc23)CC1 (10 µM)	0.119	110% (inactive)
Cc1cc(-c2nncc3c(C(C)(C)C)c(OCc4ncnn4C)nn23)no1 (10 µM)	0.149	95% (inactive)
Cc1ccc(OC[C@@H](O)[C@H](C)NC(C)C)c2c1CCC2 (racemic) (10 µM)	-0.0205	110% (inactive)
C[C@H]1C[C@H]2[C@@H]3CCC4=CC(=O)C=C[C@]4(C)[C@@]3(F)[C@@H](O)C[C@]2(C)[C@@]1(O)C(=O)CO [betamethasone] (10 µM)	-0.0234	111% (inactive)
CS(=O)(=O)c1ccc(-c2cc(Br)sc2-c2ccc(F)cc2)cc1 (10 µM)	0.0351	104% (inactive)
CN(C)CCC=C1c2ccccc2CCc2ccccc21 [amitriptyline] (10 µM)	0.0472	100% (inactive)
O=C(/C=C/C=C/c1ccc2c(c1)OCO2)N1CCCCC1 [piperine] (10 µM)	0.0346	97.5% (inactive)
O=C(CC1NCCCC1O)Cn1cnc2cc(Br)c(Cl)cc2c1=O (centres undefined) [halofuginone] (0.833333 µM)	-0.082	99.5% (inactive)
O=C(Nc1ccc(N2CCC(C(=O)N3CCOCC3)CC2)cc1)c1cnc(Oc2ccccc2)nc1 (10 µM)	-0.02	114% (inactive)

Structure (SMILES)	morphology score [1]	SARS-CoV-2 infection rate [2]
O=C(O)C[C@H]1CC[C@H](c2ccc(-c3ccc(Nc4ccc(C(F)(F)F)nc4)cn3)cc2)CC1 (10 µM)	0.27	73.5% (inactive)
CCNC(=O)c1n[nH]c(-c2cc(Cl)c(O)cc2O)c1-c1ccc(OC)cc1 (10 µM)	0.0403	104% (inactive)
CC(=O)Nc1ccc(O)cc1 [paracetamol] (10 µM)	-0.0685	103% (inactive)
O=C(Cc1ccccc1)Nc1nc2ccc(Cl)cc2c2nc(-c3ccco3)nn12 (10 µM)	-0.00361	110% (inactive)
CCCCN1[C@@H]2CC[C@H]1C[C@@H](OC(c1ccc(F)cc1)c1ccc(F)cc1)C2 (0.833333 µM)	0.0455	86% (inactive)
COc1ccc(C2(O)CCC(N3CC[C@@H](NC(=O)CNC(=O)c4cccc(C(F)(F)F)c4)C3)CC2)cn1 (some centres undefined) (10 µM)	-0.0197	105% (inactive)
CN(C)CCCn1cc(C2=C(c3c[nH]c4ccccc34)C(=O)NC2=O)c2ccccc21 (0.833333 µM)	-0.0102	104% (inactive)
Cc1ccc(S(=O)(=O)Cc2nc(-c3ccc(C(=O)NCc4cccnc4)cc3)oc2C)cc1 (0.833333 µM)	-0.146	93% (inactive)
Cc1cccc(C)c1NC(=O)C[N+](C)(C)C (10 µM)	0.198	97% (inactive)
C[C@](N)(Cc1ccc(O)c(O)c1)C(=O)O [methyldopa] (10 µM)	-0.111	97.5% (inactive)
CCCOC(C(=O)OC1CCN(C)CC1)(c1ccccc1)c1ccccc1 [propiverine] (10 µM)	0.677	41% (active)
CC1(C)CCC(C)(C)c2cc(C3(c4ccc5cc(C(=O)O)ccc5c4)SCCS3)ccc21 (10 µM)	0.132	98% (inactive)
CCOc1nc2c(N)ncnc2n1CC (10 µM)	0.236	88% (inactive)
O=C1c2c(O)cccc2C([C@@H]2O[C@H](CO)[C@@H](O)[C@H](O)[C@H]2O)c2cc(CO)cc(O)c21 (some centres undefined) [aloin] (10 µM)	-0.243	116% (inactive)
CC(Cc1cccc(C(F)(F)F)c1)NCCOC(=O)c1ccccc1 (centres undefined) [benfluorex] (10 µM)	0.0298	104% (inactive)
CC1=C(/C=C/C(C)=C/C=C/C(C)=C/C=C/C=C(C)/C=C/C=C(C)/C=C/C2=C(C)C(=O)[C@@H](O)CC2(C)C)C(C)(C)C[C@H](O)C1=O [astaxanthin] (10 µM)	0.0152	107% (inactive)
